According to the supplement of paper PMC9262897, “Low-cost anti-mycobacterial drug discovery using engineered E. coli” (Nature Communications, 2022):
Counter-ions that a name gives are not always drawn. ± gives the standard deviation of the averaged measurements.

Columns and labels:
Test in all cases: growth (OD600 after 10 h); higher = more growth (less inhibition)
[1] = tested on: E. coli TESEC Alr+ wild-type control; conditions: compound 0.1 mM; raw OD600 reference: median of DMSO wells 0.241, cell-free background 0.041
Procedure: (§1)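 TESEC Mtb Alr E. coli, or the Alr+ wild-type control, in 384-well plates with Prestwick library compounds at 0.1 mM and 1% DMSO, across arabinose induction levels of 1E3 to 1E7 nM. Growth is read as OD600 after 10 h at 37 °C in triplicate biological replicates.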

E. coli TESEC Mtb Alr [2] = conditions: compound 0.1 mM
Procedure: as §1

E. coli TESEC Mtb Asd = conditions: compound 0.1 mM
Procedure: (§2)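 TESEC E. coli strains in which the native enzyme is deleted and replaced by arabinose-inducible Mtb Asd, DapB, CysH or TrpD, each grown in its selective medium. Strains were screened against the Prestwick library at 0.1 mM and 1% DMSO in 384-well format at low and high arabinose induction. Growth is read as OD600 after 10 h in triplicate.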

E. coli TESEC Mtb DapB = conditions: compound 0.1 mM
Procedure: as §2

E. coli TESEC Mtb Alr [3] = conditions: compound 0.1 mM; remark: listed apart in the source
Procedure: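 TESEC Mtb Alr E. coli (ΔaraC ΔtolC ΔentC Δalr ΔdadX, arabinose-inducible Mtb Alr) or the Alr+ wild-type control strain, grown in defined M9-fructose medium without D-alanine in 96-well plates with Prestwick library compounds at 0.1 mM and 1% DMSO. Low Alr induction is 0.1 µM arabinose and high induction is 10 mM arabinose.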

[4] = arabinose 1000 nM, raw OD600 reference: median of DMSO wells 0.294, cell-free background 0.041
[5] = arabinose 10000 nM, raw OD600 reference: median of DMSO wells 0.264, cell-free background 0.041
[6] = arabinose 100000 nM, raw OD600 reference: median of DMSO wells 0.201, cell-free background 0.041
[7] = arabinose 1000000 nM, raw OD600 reference: median of DMSO wells 0.193, cell-free background 0.041
[8] = arabinose 10000000 nM, raw OD600 reference: median of DMSO wells 0.146, cell-free background 0.041
[9] = arabinose induction (level): High, raw OD600 reference: median of DMSO wells 0.331, cell-free background 0.041
[10] = arabinose induction (level): Low, raw OD600 reference: median of DMSO wells 0.417, cell-free background 0.041
[11] = arabinose induction (level): High, raw OD600 reference: median of DMSO wells […], cell-free background 0.041
[12] = arabinose induction (level): Low, raw OD600 reference: median of DMSO wells 0.227, cell-free background 0.041
[13] = arabinose 100 nM, raw OD600 reference: median of DMSO wells 0.413, cell-free background 0.052
[14] = arabinose 10000000 nM, raw OD600 reference: median of DMSO wells […], cell-free background 0.052

| Compound | growth [1] | growth (E. coli TESEC Mtb Alr [2]; [4]) | growth (E. coli TESEC Mtb Alr [2]; [5]) | growth (E. coli TESEC Mtb Alr [2]; [6]) | growth (E. coli TESEC Mtb Alr [2]; [7]) | growth (E. coli TESEC Mtb Alr [2]; [8]) | growth (E. coli TESEC Mtb Asd; [9]) | growth (E. coli TESEC Mtb Asd; [10]) | growth (E. coli TESEC Mtb DapB; [11]) | growth (E. coli TESEC Mtb DapB; [12]) | growth (E. coli TESEC Mtb Alr [3]; [13]) | growth (E. coli TESEC Mtb Alr [3]; [14]) |
| --- | --- | --- | --- | --- | --- | --- | --- | --- | --- | --- | --- | --- |
| CCC[C@@H]1C[C@@H](C(=O)N[C@@H]([C@H]2O[C@H](SC)[C@H](O)[C@@H](O)[C@H]2O)[C@H](C)Cl)N(C)C1 [Clindamycin hydrochloride] | 0.0527 ± 0.0012 | 0.048 ± 0.0007 | 0.04127 ± 0.0004 | 0.0497 ± 0.00055 | 0.04133 ± 0.00032 | 0.0496 ± 0.00085 | 0.0699 ± 0.0019 | 0.0715 ± 0.0033 | 0.0755 ± 0.0023 | 0.0766 ± 0.0063 | 0.15 ± 0.014 | 0.0594 ± 0.0027 |
| CCc1cc(Cl)c(OC)c(C(=O)NC[C@@H]2CCCN2CC)c1O [S(-)Eticlopride hydrochloride] | 0.191 ± 0.013 | 0.242 ± 0.024 | 0.271 ± 0.0095 | 0.17 ± 0.0077 | 0.122 ± 0.0019 | 0.163 ± 0.0043 | 0.189 ± 0.015 | 0.356 ± 0.07 | 0.181 ± 0.011 | 0.259 ± 0.0028 | 0.399 ± 0.0083 | 0.272 ± 0.021 |
| CCOC(=O)C(C)(C)Oc1ccc(Cl)cc1 [Clofibrate] | 0.237 ± 0.0033 | 0.287 ± 0.0062 | 0.268 ± 0.0049 | 0.19 ± 0.013 | 0.194 ± 0.0078 | 0.137 ± 0.0052 | 0.279 ± 0.041 | 0.415 ± 0.043 | 0.19 ± 0.015 | 0.236 ± 0.041 | 0.4111 ± 0.0031 | 0.325 ± 0.0033 |
| CC(=O)O[C@]1(C(C)=O)CC[C@H]2[C@@H]3C=C(Cl)C4=CC(=O)[C@@H]5C[C@@H]5[C@]4(C)[C@H]3CC[C@@]21C [Cyproterone acetate] | 0.1672 ± 0.001 | 0.168 ± 0.0067 | 0.125 ± 0.027 | 0.122 ± 0.0081 | 0.0693 ± 0.0035 | 0.0975 ± 0.0046 | 0.111 ± 0.041 | 0.109 ± 0.0055 | 0.135 ± 0.01 | 0.131 ± 0.011 | 0.385 ± 0.035 | 0.0934 ± 0.024 |
| CCN(CC)C(=O)c1ccc(O)c(OC)c1 [Ethamivan] | 0.24 ± 0.0033 | 0.295 ± 0.0045 | 0.249 ± 0.0036 | 0.232 ± 0.013 | 0.181 ± 0.0058 | 0.138 ± 0.0057 | 0.388 ± 0.079 | 0.397 ± 0.041 | 0.196 ± 0.0081 | 0.2251 ± 0.0019 | 0.406 ± 0.013 | 0.356 ± 0.02 |
| CNCC[C@@H](Oc1cccc2ccccc12)c1cccs1 [(R)-Duloxetine hydrochloride] | 0.11 ± 0.038 | 0.0692 ± 0.004 | 0.04907 ± 0.00032 | 0.0556 ± 0.002 | 0.0447 ± 0.0038 | 0.0466 ± 0.0019 | 0.106 ± 0.066 | 0.0934 ± 0.04 | 0.0757 ± 0.0014 | 0.0799 ± 0.007 | 0.4098 ± 0.0032 | 0.272 ± 0.011 |
| O=C1CC2(CCCC2)CC(=O)N1CCCCN1CCN(c2ncccn2)CC1 [Buspirone hydrochloride] | 0.2005 ± 0.002 | 0.274 ± 0.0095 | 0.2798 ± 0.0023 | 0.184 ± 0.028 | 0.198 ± 0.011 | 0.134 ± 0.0058 | 0.337 ± 0.021 | 0.439 ± 0.046 | 0.1852 ± 0.0015 | 0.226 ± 0.035 | 0.411 ± 0.0053 | 0.346 ± 0.011 |
| Cn1ccnc1S [Methimazole] | 0.257 ± 0.0088 | 0.32 ± 0.018 | 0.275 ± 0.0076 | 0.195 ± 0.011 | 0.191 ± 0.0034 | 0.16 ± 0.0067 | 0.484 ± 0.0095 | 0.417 ± 0.096 | 0.2 ± 0.0098 | 0.262 ± 0.04 | 0.405 ± 0.014 | 0.323 ± 0.009 |
| CC(C)NCC(O)COc1cccc2[nH]ccc12 (centres undefined) [Pindolol] | 0.233 ± 0.0063 | 0.286 ± 0.024 | 0.271 ± 0.014 | 0.203 ± 0.0064 | 0.179 ± 0.0088 | 0.142 ± 0.00072 | 0.393 ± 0.0086 | 0.403 ± 0.021 | 0.201 ± 0.011 | 0.231 ± 0.048 | 0.413 ± 0.0051 | 0.376 ± 0.013 |
| NCc1ccc(S(N)(=O)=O)cc1 [Mafenide hydrochloride] | 0.248 ± 0.0039 | 0.295 ± 0.021 | 0.259 ± 0.0097 | 0.187 ± 0.015 | 0.177 ± 0.0036 | 0.14 ± 0.0058 | 0.358 ± 0.018 | 0.41 ± 0.044 | 0.199 ± 0.0035 | 0.251 ± 0.032 | 0.418 ± 0.0068 | 0.373 ± 0.018 |
| CN1CCN(CCCN2c3ccccc3Sc3ccc(S(=O)(=O)N(C)C)cc32)CC1 [Thioproperazine dimesylate] | 0.181 ± 0.0045 | 0.165 ± 0.0059 | 0.196 ± 0.0078 | 0.195 ± 0.0039 | 0.106 ± 0.0049 | 0.173 ± 0.0023 | 0.171 ± 0.017 | 0.246 ± 0.049 | 0.2 ± 0.024 | 0.249 ± 0.0047 | 0.404 ± 0.0053 | 0.232 ± 0.0024 |
| CCn1nc(C(=O)O)c(=O)c2cc3c(cc21)OCO3 [Cinoxacin] | 0.0813 ± 0.0028 | 0.0736 ± 0.006 | 0.0622 ± 0.0033 | 0.089 ± 0.0035 | 0.108 ± 0.0017 | 0.139 ± 0.0015 | 0.335 ± 0.024 | 0.244 ± 0.035 | 0.211 ± 0.013 | 0.212 ± 0.0088 | 0.0933 ± 0.016 | 0.0712 ± 0.0049 |
| CCC(=O)O[C@@H](O[P@](=O)(CCCCc1ccccc1)CC(=O)N1C[C@H](C2CCCCC2)C[C@H]1C(=O)O)C(C)C [Fosinopril] | 0.221 ± 0.007 | 0.33 ± 0.0063 | 0.25 ± 0.015 | 0.281 ± 0.018 | 0.0879 ± 0.0031 | 0.154 ± 0.0039 | 0.185 ± 0.013 | 0.351 ± 0.065 | 0.165 ± 0.0076 | 0.226 ± 0.017 | 0.334 ± 0.044 | 0.0696 ± 0.00091 |
| CN1CC2c3ccccc3Oc3ccc(Cl)cc3C2C1 (centres undefined) [Asenapine maleate] | 0.184 ± 0.004 | 0.159 ± 0.012 | 0.225 ± 0.0073 | 0.18 ± 0.004 | 0.123 ± 0.0024 | 0.164 ± 0.0081 | 0.229 ± 0.031 | 0.295 ± 0.017 | 0.213 ± 0.0042 | 0.254 ± 0.026 | 0.417 ± 0.0072 | 0.266 ± 0.0045 |
| Oc1c(Cl)cc(Cl)c(Cl)c1Cc1c(O)c(Cl)cc(Cl)c1Cl [Hexachlorophene] | 0.0444 ± 0.00067 | 0.04387 ± 0.00038 | 0.0445 ± 0.00086 | 0.04433 ± 0.00015 | 0.04387 ± 5.8e-05 | 0.0464 ± 0.0029 | 0.0582 ± 0.0021 | 0.0553 ± 0.004 | 0.0536 ± 0.0015 | 0.053 ± 0.00044 | 0.063 ± 0.0035 | 0.0602 ± 0.0016 |
| CC(CN(C)C)C(C)(O)Cc1ccc(Cl)cc1 (centres undefined) [Clobutinol hydrochloride] | 0.221 ± 0.0026 | 0.263 ± 0.018 | 0.265 ± 0.0075 | 0.197 ± 0.0069 | 0.181 ± 0.0066 | 0.142 ± 0.013 | 0.222 ± 0.015 | 0.353 ± 0.1 | 0.187 ± 0.0091 | 0.222 ± 0.026 | 0.405 ± 0.0082 | 0.3421 ± 0.0029 |
| CCCC(CCC)C(=O)O [Valproic acid] | 0.241 ± 0.0026 | 0.293 ± 0.0086 | 0.2722 ± 0.00032 | 0.22 ± 0.02 | 0.22 ± 0.0036 | 0.137 ± 0.0016 | 0.416 ± 0.018 | 0.404 ± 0.047 | 0.202 ± 0.011 | 0.246 ± 0.0077 | 0.41 ± 0.01 | 0.358 ± 0.022 |
